In PubChem BioAssay AID1376 (SRMLSC, 2008):
Hit rate of the full screen: of about 220,000 compounds, about 530 (0.24%) were called active. Only a selection was taken, and actives are over-represented in it overall. Measured potencies and affinities stand elsewhere. Unmarked numbers belong to inactive results. No stated cut-off is given here; in the data, active means inhibition above about 13%; inconclusive means no clear call, values can overlap the other calls; inactive means below that.

Each compound was assayed against Bifunctional protein GlmU (Mycobacterium tuberculosis (strain ATCC 25618 / H37Rv)) (UniProt P9WMN3) (assay: inhibition of mycobacterial GlmU enzyme – biochemical, glucosamine-1-phosphate acetyltransferase (AID 1376;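 further: 0% = complete reaction with vehicle and 100% = reaction without substrate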)). Details: M. tuberculosis GlmU acetyltransferase enzyme assay; hits give high values;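 tested at 30 µM in the primary screen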.
Sequence of Bifunctional protein GlmU (Mycobacterium tuberculosis (strain ATCC 25618 / H37Rv)) (P9WMN3 whole entry, looked up): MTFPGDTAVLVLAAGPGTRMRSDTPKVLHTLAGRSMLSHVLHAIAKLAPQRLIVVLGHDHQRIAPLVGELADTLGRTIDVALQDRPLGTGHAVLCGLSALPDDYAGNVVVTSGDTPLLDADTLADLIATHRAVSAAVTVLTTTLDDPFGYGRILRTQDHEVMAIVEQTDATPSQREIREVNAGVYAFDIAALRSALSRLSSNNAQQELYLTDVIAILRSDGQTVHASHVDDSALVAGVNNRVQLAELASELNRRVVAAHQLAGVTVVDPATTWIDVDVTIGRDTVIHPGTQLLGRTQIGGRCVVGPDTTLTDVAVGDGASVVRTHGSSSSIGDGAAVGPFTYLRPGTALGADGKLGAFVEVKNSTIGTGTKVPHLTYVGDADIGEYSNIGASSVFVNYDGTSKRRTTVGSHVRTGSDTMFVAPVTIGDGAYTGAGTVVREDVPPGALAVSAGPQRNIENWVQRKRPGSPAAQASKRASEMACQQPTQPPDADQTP
Compound `O=C(NCc1ccc(F)cc1)C1CCCN(c2nc3ccsc3c(=O)s2)C1` (stereo not drawn) has an inhibition of 2.37%. With `O=CC(Br)P(=O)(N1CCOCC1)N1CCOCC1` (stereo not drawn) the inhibition was 13.9% (active). `COc1ccc(OC)c2c1C(=O)c1ccccc1C2=O` showed an inhibition of 1.18%. `O=C1/C(=C/c2cccc(Br)c2)SC(=S)N1/N=C/c1cc([N+](=O)[O-])ccc1O` showed an inhibition of -5.24%. `COc1cc(/C=C2\SC(c3ccc(C)cc3)=NC2=O)cc(OC)c1O` gave an inhibition of 5.86%. With `Cc1cccc(N2CCN(C(=O)N3CCCCC3)CC2)c1C` the inhibition was 4.08%. `CSc1ccccc1NC(=O)Nc1ccc(F)c(Cl)c1` was tested, and the inhibition was 15% (active). `Cc1ccc(N2C(=O)CSCC2=O)cc1` was tested, and the inhibition was -0.48%. With `O=C(CSc1nnc(Cc2cccs2)n1-c1ccccc1)NCc1ccc2c(c1)OCO2` the inhibition was 5.29%. `CCn1c(C)nc2cc(C(=O)N/N=C/c3ccc(O)c(O)c3O)ccc21` was tested, and the inhibition was 12.9% (active). `OCCNc1nc(Nc2ccccc2Cl)nc(N2CCCC2)n1` showed an inhibition of 2.46%. Work on `CC(C)Oc1ccc(C2CNC(=O)C2)cc1` (stereo not drawn) yielded an inhibition of 5.76%. With `Cc1ccc(-n2c(C)cc(C(=O)CSc3n[nH]c(N)n3)c2C)cc1` the inhibition was -7.08%. In the case of `CCS(=O)(=O)N1Cc2ccccc2CC1C(=O)Nc1nc(C)cs1` (stereo not drawn), the inhibition was -3.38%. With `COc1ccccc1NC=C1C(=O)OC2(CCCCC2)OC1=O` the inhibition was 13.1% (active). `CC(C)N1CCC(N2CCN(Cc3ccc4nsnc4c3)CC2CCO)CC1` (stereo not drawn) showed an inhibition of -6.91%. Compound `Cc1cccc2cc(C#N)c(NCc3ccccc3)nc12` has an inhibition of 1.49%. Compound `CCOC(=O)CSc1nc(C)c(C(C)=O)cc1C(N)=O` has an inhibition of 1.16%. Work on `Cc1cc(NC(=O)CSC2=Nc3ccccc3C3=NC(Cc4ccccc4)C(=O)N23)n[nH]1` (stereo not drawn) yielded an inhibition of -1.18%. For `COc1ccc(OCc2nnc(SCC(=O)NNC(=O)c3ccc(C)cc3)n2C)cc1`, the inhibition was 0.34%. `Cc1ccc(CCNC(=O)CCS(=O)(=O)c2ccc(Br)cc2)cc1` gave an inhibition of -0.29%. Work on `COc1cc(/C=C2\CC/C(=C\c3cc(OC)c(OC)c(OC)c3)C2=O)cc(OC)c1OC` yielded an inhibition of -2%. In the case of `O=C(NCC1(N2CCCCC2)CCCCC1)c1ccc(S(=O)(=O)N2CCCC2)cc1`, the inhibition was 7.41%. Work on `COc1ccc(NC(=O)CNc2cccc(C#N)c2)cc1Cl` yielded an inhibition of 0.65%. `Cc1cccc(C)c1NS(=O)(=O)c1ccc2c(c1)NC(=O)CO2` showed an inhibition of 7.49%. In the case of `Cc1ccccc1CN1[C@@H](Cc2ccccc2)COCCS1(=O)=O`, the inhibition was -3.47%. `O=C(/C(=N/N=C/c1ccc(O)c(O)c1O)c1ccccc1)c1ccccc1` showed an inhibition of 7.49%. Compound `O=C(NCc1ccc2c(c1)OCO2)C1CC(c2cccc(Br)c2)=NO1` (stereo not drawn) has an inhibition of 5.45%. In the case of `Cc1ccc(S(=O)(=O)N2CCN(c3ccccn3)CC2)cc1`, the inhibition was 3.12%. For `Cc1cc(C)nc(NS(=O)(=O)c2ccc(NC(=O)CSc3nc(-c4ccccc4)c(C#N)c(=O)[nH]3)cc2)n1`, the inhibition was 13.9% (active). `Cc1ccc(C2=NC(=O)/C(=C/c3cc(O)c(O)c(Br)c3)S2)cc1` was tested, and the inhibition was 17.7% (active). In the case of `O=C(c1ccc2c(c1)OCO2)N1CCC2(CC1)OCCO2`, the inhibition was 5.09%. For `Oc1ccc(/C=N/N(Cc2ccccc2)c2ccccc2)c(O)c1O`, the inhibition was 13.5% (active). `Cc1noc(NS(=O)(=O)c2ccc(N/C=C/C(=O)c3ccc(F)cc3)cc2)c1C` was tested, and the inhibition was 3.6%. In the case of `O=C(c1ccccc1)N1CCN(c2ccc([N+](=O)[O-])c(NCc3cccnc3)c2)CC1`, the inhibition was -14.7%. `CC1=C(C/C(C)=C/c2ccccc2)/C(=C/CO)[C@@H]2OC(=O)O[C@]2(C)C12CC2` gave an inhibition of 3.53%. Work on `N#Cc1nc(Cc2cccc3ccccc23)oc1N1CCC(C(N)=O)CC1` yielded an inhibition of 1.98%. `Cc1ccccc1/C=C1\SC(=S)N(/N=C/c2cc([N+](=O)[O-])ccc2O)C1=O` was tested, and the inhibition was -0.74%. In the case of `Cc1oc(/N=C/c2c(O)ccc3ccccc23)c(C#N)c1C`, the inhibition was -4.74%. `O=C(/C=C/c1ccco1)Nc1ccccc1N1CCCC1` gave an inhibition of -0.88%. `COc1ccc(OCC(=O)c2c(O)c3ccccc3oc2=O)cc1` was tested, and the inhibition was 13.8% (active). `COc1nc(-c2ccccc2)ccc1-c1noc(-c2cccs2)n1` showed an inhibition of -3.99%. In the case of `O=C1C(Cl)=C(Nc2ccccc2)C(=O)c2ccccc21`, the inhibition was -4.13%. For `CCCS(=O)(=O)N1CCC(C(=O)NCCCOC(C)C)CC1`, the inhibition was -1.86%. Work on `CCOc1nc2c(c(=O)n(C)c(=O)n2C)n1Cc1ccccc1Cl` yielded an inhibition of 1.39%. `O=C(COC(=O)c1ccc(Cl)c([N+](=O)[O-])c1)Nc1ccccc1OC(F)F` showed an inhibition of 0.84%. `CCN(CC)C(=S)SCC(=O)c1ccccc1` was tested, and the inhibition was 2.19%. With `Cc1ccc(/C=C2\SC(=S)N(/N=C/c3cc([N+](=O)[O-])ccc3O)C2=O)o1` the inhibition was 46.9% (active). Compound `CCn1cnc2c1c(=O)n(CC(=O)Nc1ccc3c(c1)OC(F)(F)O3)c(=O)n2Cc1ccccc1` has an inhibition of -4.42%. Work on `CCn1c(C)nc2cc(C(=O)N/N=C/c3cccc(O)c3O)ccc21` yielded an inhibition of -2.26%. `Cc1ccc2c(C(=O)CN3CCOCC3)c(C)[nH]c2c1` gave an inhibition of 2.67%. With `CN1CCc2nc(SCc3cccc(Br)c3)c(C#N)cc2C1` the inhibition was 13% (active). With `O=C1NC(=O)N(Cc2ccccc2Cl)C(=O)/C1=C/c1cccs1` the inhibition was 1.69%. In the case of `COc1cccc(Nc2ccccc2C(=O)O)c1`, the inhibition was -2.96%. `Cc1cc(C(=O)Nc2ccc(C)c(S(=O)(=O)N3CCOCC3)c2)c(C)o1` showed an inhibition of -1.51%. `Cc1cc(C(=O)CS(=O)(=O)c2ccccc2)cc(C)c1OC(=O)N(C)C` gave an inhibition of 0.59%. In the case of `CN(C)CCCOC(=O)c1cc2ccccc2o1`, the inhibition was -2.64%. `CCCc1ccc(C(=O)NC(=O)c2ccccc2O)cc1` was tested, and the inhibition was 2.73%.
